According to PubChem BioAssay (EPA / NIEHS):
Activity calls are given as the source filed them. How the source made its calls: active means hit-call score of the fitted dose curve at least 0.9, where 1 is the maximum; inactive means score below 0.9.

experiment: APR_HepG2_MitoMass_24hr: Apredica 24-hour HepG2 Assay for Mitochondrial Mass (AID 2282912); settings: high-content imaging, actives raise or lower the signal
Experimental: APR_HepG2_24hr is a cell-based, multiplexed-readout assay that uses HepG2, a human liver cell line, with measurements taken at 24 hours after chemical dosing in a 384-well plate.APR_HepG2_MitoMass_24hr is one of 10 assay component(s) measured or calculated from the APR_HepG2_24hr assay. It is designed to make measurements of cell phenotype, a form of morphology reporter, as detected with fluorescence intensity signals by HCS Fluorescent Imaging technology.Data from the assay component APR_HepG2_MitoMass_24hr was analyzed into 1 assay endpoint. This assay endpoint, APR_HepG2_MitoMass_24hr, was analyzed with bidirectional fitting relative to DMSO as the negative control and baseline of activity. Using a type of morphology reporter, gain or loss-of-signal activity can be used to understand changes in the signaling. Furthermore, this assay endpoint can be referred to as a primary readout, because this assay has produced multiple assay endpoints where this one serves a signaling function. To generalize the intended target to other relatable targets, this assay endpoint is annotated to the cell morphology intended target family, where the subfamily is organelle conformation.
Cells were treated with dimethyl sulfoxide (DMSO) as a solvent control at a final concentration of 0.5% v/v or with compounds in DMSO with a resulting final DMSO concentration of 0.5% v/v. Compound treatment was done at concentrations of 0.39, 0.78, 1.56, 3.12, 6.24, 12.5, 25, 50, 100, and 200 uM in duplicate on each plate. Cells were treated with compounds for 1, 24, or 72 hr. Carbonyl […] m-chloro-phenylhydrazone (CCCP) and taxol were used as positive controls for mitochondrial function and cytoskeletal stability, respectively; DMSO served as the negative control for this experiment. Cells were fixed by the direct addition of 50 uL formaldehyde in Hank's Balanced Salt Solution (HBSS) to a final concentration of 3.7%. After incubation in the fixation medium for 30 min at room temperature (293-298 K), cells were rinsed twice with HBSS and treated with cell permeabilization buffer (16 uL of 0.5% Triton X-100) for 10 min at room temperature (293-298 K) before labeling. For mitochondrial membrane potential and mitochondrial measurements, pre-fixed cells were incubated with 50 uL of MitoTracker Red CMXRos (Invitrogen) at a concentration of 250 nM for 30 min before fixation. In the remaining cases, post-fixed cells were labeled by incubation with a multiplexed mixture of primary antibodies in HBSS for 60 min at room temperature (293-298 K) to detect immunoreactivity of c-Jun (1:500), phospho-histone H3 (1:100), phospho-histone H2A.x (1:200), p53 (1:400), alpha-tubulin (1:200) and Hoechst 33342 (2 ug/mL). Cells were labeled for multiplexed imaging on two separate plates: a) Hoechst 33342, MitoTracker Red, phospho-histone H3, and alpha-tubulin, and b) Hoechst 33342, phospho-histone H2A.x, and c-Jun. A final rinse with HBSS (50 uL) was performed before analysis. The primary and secondary antibodies for the proteins were phospho-histone H3 (rabbit anti-phospho-histone H3 and FITC-donkey anti-rabbit IgG), phospho-histone H2A.x (mouse anti-phospho-histone H2A.x and FITC-donkey anti-mouse IgG), c-Jun (rabbit anti-phospho-c-Jun and Cy3-donkey anti-rabbit IgG), p53 (sheep anti-p53 and Cy5-donkey anti-sheep IgG), alpha-tubulin (mouse anti-alpha-tubulin and Cy5-donkey anti-mouse IgG). These antibodies are available as the CellCiphr HepG2 assay kit (Millipore).Digital images of each well were captured using a Cellomics ArrayScan VTI (Thermo Scientific Cellomics) (0.8 NA objective, 0.63x optical coupler, and XF-93 filter set) at 20x magnification. The images were acquired using the autofocus feature of the ArrayScan instrument, which entails the following steps. First, the camera focuses on channel 1 (Hoechst 33342), where nuclei are identified. Second, a Z offset of 1 um is used for capturing mitochondria (MitoTracker Red). […]

| Compound | outcome | AC50 |
| --- | --- | --- |
| CC(C)CCCCCCOC(=O)c1ccc(C(=O)OCCCCCCC(C)C)c(C(=O)OCCCCCCC(C)C)c1 | inactive |  |
| CCOCCO | inactive |  |
| CCOC(=O)c1ccc(C2CCC(NC[C@H](O)COc3ccc(O)c(NS(C)(=O)=O)c3)CC2)cc1 (stereo not given in full) |  | 28.1 µM (active) |
| CCN(C(=O)c1cc(C)cc(OC[C@H](C)Nc2ccncc2)c1)C(C)C | inactive |  |
| CC/C(=C\C(=N/O)C(N)=O)C(C)[N+](=O)[O-] (stereo not given) | inactive |  |
| CCn1nc(Cc2ccccc2)cc1C1CCN(C[C@H]2C[C@H](N(C)[C@@H](C(=O)O)C(C)C)C[C@@H]2c2cccc(F)c2)CC1 | inactive |  |
| CCOc1cccc(-n2cc(C(=O)N3CCN(c4cc(C(=O)O)c5ccccc5c4)CC3)nc2-c2ccc(C)cc2)c1 |  | 104 µM (active) |
| Cc1ccc(C)c(O)c1 | inactive |  |
| CCOC(=O)COc1ccc2c(c1)CC(NCC(O)c1cccc(Cl)c1)CC2 (stereo not given) |  | 41.5 µM (active) |
| CC[C@H](C)C(=O)O[C@H]1C[C@@H](C)C=C2C=C[C@H](C)[C@H](CC[C@@H]3C[C@@H](O)CC(=O)O3)[C@H]21 |  | 5.52 µM (active) |
| C1=CCCC=CCCC=CCC1 | inactive |  |
| CC(C)(O)c1coc(S(=O)(=O)NC(=O)Nc2c3c(cc4c2CCC4)CCC3)c1 | inactive |  |
| CC(=O)OCCC(C)C | inactive |  |
| Nc1nc2ncc(CNc3ccc(C(=O)N[C@@H](CCC(=O)O)C(=O)O)cc3)nc2c(=O)[nH]1 | inactive |  |
| CCCCC(CC)COC(=O)c1ccc(C(=O)OCC(CC)CCCC)cc1 (stereo not given) | inactive |  |
| Cc1c(-c2cccnc2)c2ccccc2n1CCCCC(=O)O | inactive |  |
| CNS(=O)(=O)c1cc(C(=O)N2CCC(CCN3C4CCC3CC(n3c(C)nc5ccccc53)C4)(c3cccc(F)c3)CC2)c(Cl)cc1F (stereo not given) |  | 62.7 µM (active) |
| COc1ccc(/C=C/S(=O)(=O)NC(=O)c2ccc(C)cc2Cl)cc1 | inactive |  |
| CCCC(=O)OCC | inactive |  |
| Cc1ccc(O)cc1 | inactive |  |

| Compound | outcome | AC50 |
| --- | --- | --- |
| CCCCC(CC)COC(=O)CCCCCCCCC(=O)OCC(CC)CCCC (stereo not given) | inactive |  |
| CCCCCCCCCCCCc1ccccc1 | inactive |  |
| Clc1nc(Cl)c(Cl)c(Cl)c1Cl |  | 102 µM (active) |
| CCCCCCc1ccc(O)cc1O |  | 125 µM (active) |
| COCCOCCOCCOC | inactive |  |
| CCCCCCCCO | inactive |  |
| O=C1CCC(N2C(=O)c3ccccc3C2=O)C(=O)N1 (stereo not given) | inactive |  |
| CCC(C)(C)C(=O)O[C@H]1C[C@@H](C)C=C2C=C[C@H](C)[C@H](CC[C@@H]3C[C@@H](O)CC(=O)O3)[C@H]21 |  | 3.97 µM (active) |
| O=C1CCCCCN1 | inactive |  |
| CCOC(=O)CC(CC(=O)OCC)(OC(C)=O)C(=O)OCC | inactive |  |
| COC(=O)c1ccccc1O | inactive |  |
| CC(C)=CCC/C(C)=C\CO | inactive |  |
| COC(=O)c1c(Cl)c(Cl)c(C(=O)OC)c(Cl)c1Cl | inactive |  |
| O=C1OC(=O)C2C3C=CC(C3)C12 (stereo not given) | inactive |  |
| CC(C)=CCCC(C)=CC=O | inactive |  |
| CC(C)=CCCC(C)CCO (stereo not given) | inactive |  |
| CC(=O)c1ccc2c(c1)[C@H](NC(=O)c1ccc(F)cc1)[C@@H](O)C(C)(C)O2 | inactive |  |
| C1N2CN3CN1CN(C2)C3 | inactive |  |
| CC(C)CCCCCCCOC(=O)CCCCC(=O)OCCCCCCCC(C)C | inactive |  |
| COc1ccc2sc(C(=O)Nc3nnn[nH]3)c(OC(C)C)c2c1 | inactive |  |
